IL2 activator = activators of IL-2; IL-2 activation reporter assay, cell-based qHTS; stimulated with anti-CD3/CD4/CD28 beads; in transgenic mouse T cells; activation, % (series mostly up to about 46 µM); 0.065% of 360,000 active; in the data active = activation above about 50%; inconclusive = mostly about 30% to 49%; note: 0% is about no effect
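Unstimulated transgenic mouse T cells; 60-min compound exposure; bead-based TCR/CD4/CD28 stimulation; 18 h culture, 37 degrees C; dual fluorescence (EGFP, DsRed) plate cytometry.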
BRCA1 expr act = BRCA1 expression activation; MCF7-BRCA1-FFLuc reporter, luminescence, 48 h; response scale: scaled: vehicle 0%, 10 µM genistein 100%; Potency, µM (doses to about 46.1 µM), for inactives: top-dose activation, actives largely listed as activators; 1.1% of 380,000 active; note: potency is the fitted concentration of half-maximal effect; nearly all actives have a fitted effect of over 80% in size
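Quantitative HTS in MCF7 cells stably reporting BRCA1 expression via firefly luciferase. Compound treatment lasts 48 h at 37 °C in phenol-red free MEM. Activation is expressed relative to genistein at 10 microM and DMSO.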
a7 integrin act = integrin-mediated muscular dystrophy alleviation activation | AID 624291 | alpha7betagal myoblasts, beta-gal FDG fluorescence, 48 h | Potency, µM (series often up to 38.3 µM), for inactives: at the highest dose activation, most hits filed as activators | 0.064% of 350,000 active;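 note: potency is the fitted concentration of half-maximal effect; 100% = response of the positive control SU9516; nearly all actives have a fitted effect of over 60% in size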
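Alpha7betagal+/- myoblasts (passage 13) were plated 16-24 hr, then exposed to compounds (1:260 dilution of DMSO stock) for 48 hours at 37C. After MPER lysis, β-galactosidase reporter activity was read as FDG fluorescence (ex 480/em 540) after 30 minutes.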
PKM2 act = increases activity of human pyruvate kinase M2; 0.34% of 260,000 active; purified PKM2, Kinase-Glo ATP luminescence, activation; response scale: 0% is enzyme alone, no compound; Potency, µM (series often up to 57.5 µM), without a hit: at the top dose activation, usual class: activators; P14618; note: potency is the fitted concentration of half-maximal effect; % is set by controls: 0 for no effect and ±100 for the full control effect; nearly all actives have a fitted effect of over 55% in size
Target sequence (P14618 whole entry, looked up): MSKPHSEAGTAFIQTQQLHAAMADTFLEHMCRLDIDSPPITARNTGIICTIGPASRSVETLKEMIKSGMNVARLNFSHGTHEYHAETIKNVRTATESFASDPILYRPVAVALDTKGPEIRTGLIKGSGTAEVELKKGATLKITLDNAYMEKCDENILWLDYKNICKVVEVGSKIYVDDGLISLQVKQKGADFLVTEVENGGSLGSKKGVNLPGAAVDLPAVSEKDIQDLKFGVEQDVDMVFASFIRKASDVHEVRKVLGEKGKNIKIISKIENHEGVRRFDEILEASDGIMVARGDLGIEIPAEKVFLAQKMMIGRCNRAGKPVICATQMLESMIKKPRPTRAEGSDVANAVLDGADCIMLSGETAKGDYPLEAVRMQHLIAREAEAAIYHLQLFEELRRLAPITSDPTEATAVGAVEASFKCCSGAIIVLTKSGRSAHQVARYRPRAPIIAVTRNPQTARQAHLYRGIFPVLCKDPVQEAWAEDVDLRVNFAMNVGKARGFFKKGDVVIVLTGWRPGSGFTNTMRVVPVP
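ATP formation by purified human PK-M2, quantified via coupled luciferase luminescence after 1 h at room temperature with 0.1 mM ADP and 0.5 mM PEP final.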
Apoferritin bind = candidate novel general anesthetic via apoferritin binding | Potency, µM (doses to about 77.5 µM), for the others: at the top dose activity change, negative = displacement, usual class: inhibitors | P02791 | 0.074% of 350,000 active | apoferritin/1-aminoanthracene competitive binding, fluorescence; note: potency is the fitted concentration of half-maximal effect; % is set by controls: 0 for no effect and ±100 for the full control effect; nearly all actives have a fitted effect of over 20% in size
Target sequence (P02791 2-175 limits assumed): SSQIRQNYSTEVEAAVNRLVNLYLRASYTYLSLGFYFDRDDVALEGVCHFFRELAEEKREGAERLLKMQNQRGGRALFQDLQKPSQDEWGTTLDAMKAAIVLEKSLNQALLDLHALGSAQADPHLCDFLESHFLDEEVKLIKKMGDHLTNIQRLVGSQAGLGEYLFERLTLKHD
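Horse-spleen apoferritin (10 uM) was mixed with 50% saturated 1-aminoanthracene in PBS, exposed to compounds for 10 min at room temperature, and read for fluorescence (ex 380 nm, em 535 nm). Competitive displacement was fitted with a four-parameter Hill equation.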
The depositor's hits bear a star; [ ] = remark or other dose. This is a sample that favours compounds with a hit; in the whole collection about 1.3% have one here. Unless noted, calls come from the whole dose curve; as a rule, active = well fitted curve in the direction sought with a large enough effect; inconclusive = small, poorly fitted or top-dose-only effect, or another doubt; inactive = no such curve, though single readings can be large; an effect the other way counts as inactive or inconclusive.

What do the screens show for `CN(C)/C=C/C(=O)c1cnc(-c2ccccc2Cl)s1`?
IL2 activator: 0; BRCA1 expr act: 6.3µM*; a7 integrin act: 18%; PKM2 act: -2%; Apoferritin bind: inconclusive

What do the screens show for `CCOC(=O)c1c(C)c(C(=O)NCc2cccnc2)c(C)n1C`?
IL2 activator: -2; BRCA1 expr act: -6%; a7 integrin act: 10%; PKM2 act: 6%; Apoferritin bind: -7%

What do the screens show for `NC(=O)c1nsc(C(=O)N(c2ccccc2)C(C(=O)NCc2ccc(F)cc2)c2ccco2)c1N` (stereo not given)?
IL2 activator: -3; BRCA1 expr act: -41%; a7 integrin act: 15%; PKM2 act: 0%; Apoferritin bind: 5%

How did COc1ccc(CC(=O)OCC(=O)Nc2ccc(C(=O)Nc3ccc(OC)cc3)cc2)cc1 do in these assays?
IL2 activator: 0; BRCA1 expr act: 11µM*; a7 integrin act: 11%; PKM2 act: -1%; Apoferritin bind: -4%

What do the screens show for `Cc1cccc(Nc2nc(-c3ccc4c(c3)OCCO4)cs2)c1`?
IL2 activator: 0; BRCA1 expr act: inconclusive; a7 integrin act: 10%; PKM2 act: 1%; Apoferritin bind: -3%

What do the screens show for `CCc1nnc(NC(=O)CSc2ccc(-c3ccc(C)cc3)nn2)s1`?
IL2 activator: 0; BRCA1 expr act: 11µM*; a7 integrin act: -1%; PKM2 act: 18%; Apoferritin bind: -10%

Results for O=C(COc1ccccc1C(=O)Nc1ccccc1)Nc1ccc(Br)cc1 ?
BRCA1 expr act: 5%

What do the screens show for `CCCCNC(=O)CN1CCN(c2ncc(NC(=O)c3ccc(Cl)cc3)cc2C(=O)O)CC1`?
Apoferritin bind: 0%

What do the screens show for `Cn1c2c(c3cnc4cc(Cl)ccc4c31)CNCC2`?
BRCA1 expr act: -38%

Results for CNc1cncc(-c2cccc(O)c2)n1 ?
IL2 activator: 0; BRCA1 expr act: 23%

What do the screens show for `Cc1cc(Nc2ccc(F)cc2F)nc(-n2nc(C)cc2C)n1`?
Apoferritin bind: 1%

How did O=C(OCC(=O)N1CCOCC1)c1ccccc1Cc1ccccc1 do in these assays?
IL2 activator: -2; BRCA1 expr act: 2µM*; a7 integrin act: -10%; PKM2 act: -20%; Apoferritin bind: 7%

Results for CCCCn1cnc2c(cnn2-c2ccc(Cl)cc2)c1=O ?
IL2 activator: 1; BRCA1 expr act: 11µM*; a7 integrin act: -8%; PKM2 act: -5%; Apoferritin bind: 5%

Results for O=C(Nc1ccc(-c2cnco2)cc1)c1ccc(Cl)cc1 ?
IL2 activator: 0; BRCA1 expr act: 72%; a7 integrin act: 2%; PKM2 act: -33%; Apoferritin bind: 7%

What do the screens show for `Cc1ccc(NC(=O)Nc2cccs2)cc1`?
IL2 activator: -1; BRCA1 expr act: 1.3µM*; a7 integrin act: -47%; PKM2 act: 0%; Apoferritin bind: -21%

What do the screens show for `Cn1c(SCn2nnc3ccccc3c2=O)nc2ccccc2c1=O`?
PKM2 act: inconclusive; Apoferritin bind: -6%

How did c1ccc(Oc2ccc(-c3ccnc4ncnn34)cc2)cc1 do in these assays?
IL2 activator: -3; BRCA1 expr act: 2%; a7 integrin act: 18%; PKM2 act: -1%; Apoferritin bind: inconclusive

Results for COC(=O)[C@H]1C2CC3c4[nH]c5ccccc5c4CCN3CC2CC[C@@H]1O (stereo not given in full) ?
Apoferritin bind: 0%

What do the screens show for `Cn1c(=O)n(C)c2cc(S(=O)(=O)Nc3cc(Cl)ccc3O)ccc21`?
IL2 activator: 4; BRCA1 expr act: -3%; a7 integrin act: 5%; PKM2 act: 13µM*; Apoferritin bind: -13%

Results for COc1cccc(C2=N/C(=C\N(C)C)C(=O)O2)c1 ?
IL2 activator: -1; BRCA1 expr act: 11µM*; a7 integrin act: 23%; PKM2 act: -5%; Apoferritin bind: -10%

What do the screens show for `OCCc1ccc(NCCc2cccs2)cc1`?
IL2 activator: 0; BRCA1 expr act: 8.9µM*

How did C=C1C=C(C(F)F)n2ncc(C(=O)N3CCN(c4ccccc4)CC3)c2N1 do in these assays?
BRCA1 expr act: 0%

Results for O=C1c2oc3ccc(Br)cc3c(=O)c2C(c2cccnc2)N1Cc1ccco1 (stereo not given) ?
PKM2 act: 0%; Apoferritin bind: -16%

How did CCCn1nnc2ccccc2c1=O do in these assays?
IL2 activator: -3; BRCA1 expr act: 8%; a7 integrin act: inconclusive; PKM2 act: -8%; Apoferritin bind: -12%

What do the screens show for `Clc1ccc(-n2ncc3c(N4CCCCCC4)ncnc32)cc1`?
IL2 activator: 0; BRCA1 expr act: -25%; a7 integrin act: 17%; PKM2 act: -12%; Apoferritin bind: 1%

How did Cn1c(NCc2ccccc2Cl)nc2ccccc21 do in these assays?
IL2 activator: -2; BRCA1 expr act: 3.5µM*; a7 integrin act: 0%

What do the screens show for `N#C/C(=C\Nc1ccc(Cl)cn1)S(=O)(=O)c1ccccc1`?
IL2 activator: 0; BRCA1 expr act: -6%; a7 integrin act: 28%; PKM2 act: 16µM*; Apoferritin bind: -9%

What do the screens show for `Cc1cccc(NC(=O)c2ccc3nccnc3c2)n1`?
IL2 activator: 5; BRCA1 expr act: 13µM*; a7 integrin act: 21%; PKM2 act: -8%; Apoferritin bind: -9%

What do the screens show for `CN(C)c1ccc(/C=C/c2ccc3ncccc3c2)cc1`?
BRCA1 expr act: 0%

What do the screens show for `COc1ccccc1NC(=O)N(Cc1ccco1)Cc1cc2cc(C)cc(C)c2[nH]c1=O`?
IL2 activator: 1; BRCA1 expr act: -64%; a7 integrin act: -21%; PKM2 act: 1%; Apoferritin bind: -16%

What do the screens show for `Cc1cccc(N(Cc2ccccc2)C(=O)c2ccc(CS(C)(=O)=O)cc2)c1`?
IL2 activator: 0; BRCA1 expr act: -13%; a7 integrin act: -10%; PKM2 act: 0%; Apoferritin bind: -10%

What do the screens show for `O=C(CSc1nc2c([nH]c3ccccc32)c(=O)n1-c1ccccc1F)Nc1cccc(C(F)(F)F)c1`?
BRCA1 expr act: -67%; Apoferritin bind: -2%

What do the screens show for `Cc1cc(C)nc(N/N=C/C(Cl)=C/c2ccccc2)n1`?
IL2 activator: -3; BRCA1 expr act: 10µM*; a7 integrin act: -25%; PKM2 act: 1%; Apoferritin bind: -9%

How did COCCCNC(=S)NC(=O)c1ccc(C)cc1 do in these assays?
IL2 activator: 1; BRCA1 expr act: 6.3µM*; a7 integrin act: 11%; PKM2 act: -4%; Apoferritin bind: -6%

What do the screens show for `COc1ccc(-c2nc(CCNC(=O)c3cc(OC)c(OC)c(OC)c3)cs2)cc1`?
Apoferritin bind: -5%

Results for O=C(Nc1ccc(Nc2ccccc2)cc1)c1ccccc1F ?
IL2 activator: -1; BRCA1 expr act: 1.1µM*; a7 integrin act: 18%; PKM2 act: -2%; Apoferritin bind: inconclusive
